Results as given in PubChem BioAssay (Tox21).
Values without a mark were called inactive. Entries that show only a call come without a potency. Active and inactive are the calls of the source. Calls follow the shape of the full dose curve. Residues, ends and D or L forms follow the SMILES beside them.

The molecules below were run against Acetylcholinesterase (Homo sapiens) (UniProt P22303) (assay: Acetylcholinesterase (AChE) small molecule antagonists: enzyme-based qHTS assay with human liver microsomes (AID 1347399; also: nearly all actives have a fitted effect of over 60% in size)). Settings: Potency: qHTS inhibition; outcome: qHTS inhibition; series mostly up to 115 µM.
In short: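 Recombinant human AChE (50 mU/mL in the enzyme mix) and human liver microsomes (0.25 mg/mL final) were preincubated with compound and NADPH (0.25 mg/mL final) for 30 min at 37 C. Acetylthiocholine/DTNB was then added; thiocholine was read colorimetrically after 10 min at room temperature.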

Chain of Acetylcholinesterase (Homo sapiens) (P22303 whole entry, looked up): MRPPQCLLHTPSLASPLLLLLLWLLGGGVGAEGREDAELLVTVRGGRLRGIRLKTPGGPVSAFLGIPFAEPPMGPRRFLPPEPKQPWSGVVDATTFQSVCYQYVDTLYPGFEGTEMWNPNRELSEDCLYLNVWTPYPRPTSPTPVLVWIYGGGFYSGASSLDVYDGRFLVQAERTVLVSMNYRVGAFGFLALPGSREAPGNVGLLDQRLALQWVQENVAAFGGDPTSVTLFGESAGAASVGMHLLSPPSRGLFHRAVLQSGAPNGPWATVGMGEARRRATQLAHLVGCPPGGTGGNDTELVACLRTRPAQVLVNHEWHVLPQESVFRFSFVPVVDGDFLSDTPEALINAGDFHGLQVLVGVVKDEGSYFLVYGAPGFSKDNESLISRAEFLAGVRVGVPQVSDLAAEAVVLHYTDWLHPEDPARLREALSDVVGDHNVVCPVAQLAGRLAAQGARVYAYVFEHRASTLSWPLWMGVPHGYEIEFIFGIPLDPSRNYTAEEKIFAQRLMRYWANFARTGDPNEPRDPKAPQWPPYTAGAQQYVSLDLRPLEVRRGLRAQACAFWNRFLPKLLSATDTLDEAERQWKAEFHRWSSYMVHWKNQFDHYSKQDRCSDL

SMILES	Potency	activity change, negative = inhibition
CC(C)(C)CC(C)(C)N	inactive	–
CCC(Cl)CC(Cl)C(Cl)C(Cl)C(Cl)C(C)Cl (stereo not given)	–	0.639% [at 23.6 µM]
O=C(NCCCN1CCOCC1)c1ccc(Cl)cc1	inactive	–
COC(=O)[C@H](Cc1ccccc1)NC(=O)[C@@H](N)CC(=O)O (H-Asp-Phe-OMe)	inactive	–
CC(C)=CCC[C@](C)(O)[C@@H]1CC=C(C)CC1	inactive	–
Cc1nnc(NS(=O)(=O)c2ccc(N)cc2)s1	inactive	–
CCCCN(CCN(CCCC)C(=O)N1CCOCC1)C(=O)N1CCOCC1	inactive	–
CCNc1nc(N)nc(Cl)n1	inactive	–
O=C(Nc1ccccc1SSc1ccccc1NC(=O)c1ccccc1)c1ccccc1	inactive	–
O=C(O)CCSCCC(=O)O	inactive	–
c1cc(CN2CCCCC2)cc(OCCCNc2nc3ccccc3s2)c1	inactive	–
CC(=O)CCc1ccccc1	inactive	–
Cc1cc(Nc2ccc(O)cc2)ccc1N	inactive	–
CCCCC(C=O)CC (stereo not given)	inactive	–
CC(C)c1ccccc1O	inactive	–
C=C(C)C(=O)OCCCCCCCCCC	inactive	–
O=C=NC1CCC(CC2CCC(N=C=O)CC2)CC1 (stereo not given)	inactive	–
CCCCCCC/C=C/C=O	inactive	–
CCCC1O[C@@H]2C[C@H]3[C@@H]4CCC5=CC(=O)C=C[C@]5(C)[C@H]4[C@@H](O)C[C@]3(C)[C@]2(C(=O)CO)O1 (stereo not given in full)	inactive	–
O=C(O)C(=O)Cc1ccccc1	inactive	–

SMILES	Potency	activity change, negative = inhibition
CCC(=O)CC(C)CC (stereo not given)	–	0% [at 0.435 µM]
NS(=O)(=O)c1cc2c(cc1Cl)NC=NS2(=O)=O	inactive	–
CCOc1ccc(OCC)c(Cl)c1	inactive	–
CCN(CC)c1ccc(N=Nc2ccccc2)cc1	inactive	–
CC(C)(c1ccc(O)cc1)c1ccc(O)cc1	inactive	–
CN1C(C(=O)Nc2ccccn2)=C(O)c2sccc2S1(=O)=O	inactive	–
CCc1cccc(CC)c1	inactive	–
O=C(O)CCCCCCCC(=O)O	inactive	–
NC(CO)C(=O)NNCc1ccc(O)c(O)c1O (stereo not given)	inactive	–
CCCCCCCCC(=O)O	inactive	–
Cc1ccc(C(=O)O)cc1[N+](=O)[O-]	inactive	–
CCOC(=O)C(C)C(C)=O (stereo not given)	inactive	–
CC(C)OCCO	inactive	–
CC12CCC(CC1=O)C2(C)C (stereo not given)	inactive	–
COc1c2ccoc2cc2oc(=O)ccc12	inactive	–
CC1CC(O)CC(C)(C)C1 (stereo not given)	inactive	–
Sc1nc(S)nc(S)n1	inactive	–
CCCCCCCCCCCCCO	inactive	–
C=CCc1ccc(O)c(OC)c1	inactive	–
OB(O)O	inactive	–
